Assay results as given in PubChem BioAssay (EPA / NIEHS).
Values joined by “and” are separate entries in the source; they are usually repeats but may differ in a detail not shown here. Equal values may be shown once. Results filed as inconclusive are left out. Active and inactive are the calls of the source. How the source made its calls: active means hit-call score of the fitted dose curve at least 0.9, where 1 is the maximum; inconclusive means response in the unintended direction; inactive means score below 0.9.

molecular target: Cellular tumor antigen p53 (Homo sapiens) (UniProt P04637); experiment: TOX21_p53_BLA_p4_ratio: Tox21 HCT-116 p53 Agonism Beta-lactamase Assay, Ratio, Phase 4 (AID 2283601)
Summary of the method: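 Signal is the blue/green (460nm/530nm) ratio of cleaved versus uncleaved CCF4-AM substrate, read after 2 h substrate loading. Cells were HCT116 carrying the p53-responsive beta-lactamase reporter, dosed 16 h at 37C, 5% CO2; CellTiter-Glo measured in parallel.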

Chain of Cellular tumor antigen p53 (Homo sapiens) (P04637 whole entry, looked up): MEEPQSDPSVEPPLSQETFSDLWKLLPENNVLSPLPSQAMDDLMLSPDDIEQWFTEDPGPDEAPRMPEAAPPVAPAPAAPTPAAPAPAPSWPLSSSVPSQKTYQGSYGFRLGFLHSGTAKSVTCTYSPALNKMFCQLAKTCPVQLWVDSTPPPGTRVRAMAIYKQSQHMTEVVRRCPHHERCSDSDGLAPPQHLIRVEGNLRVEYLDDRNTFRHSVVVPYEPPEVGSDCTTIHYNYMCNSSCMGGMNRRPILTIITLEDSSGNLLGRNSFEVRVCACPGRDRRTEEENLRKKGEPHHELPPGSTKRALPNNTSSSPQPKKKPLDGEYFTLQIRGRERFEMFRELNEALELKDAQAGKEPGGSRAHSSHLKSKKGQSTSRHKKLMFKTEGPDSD

Row | Compound | AC50 | outcome
1 | NNc1nc(-c2ccc([N+](=O)[O-])cc2)cs1 | 43.5 µM (active) | 
2 | C=CC(C)(CCC=C(C)C)OC(C)=O (configuration not stated) |  | inactive
3 | CCCCCCCCCCCC[N+](C)(C)CCCCCCCCCCCC | 32.3 µM (active) | 
4 | O=C(O)C(=O)O |  | inactive
5 | CCCCCCCCCCCCCCCCCC[N+](C)(C)Cc1ccccc1 | 69.6 µM (active) | 
6 | CCCCCCCCCCCCCC[n+]1ccccc1 | 21.6 µM (active) | 
7 | CCOC(C)=O |  | inactive
8 | CCOC(=O)CN[C@@H](C(=O)N1CC[C@H]1C(=O)NCc1ccc(/C(N)=N/O)cc1)C1CCCCC1 |  | inactive
9 | O=C(Nc1ccc(Cl)c(Cl)c1)c1cc(Cl)cc(Cl)c1O | 2.77 µM (active) | 
10 | COc1ccccc1NC(=O)c1cc2ccccc2cc1O | 36.1 µM (active) | 
11 | CC(C)(C)c1ccc(O)c(O)c1 |  | inactive
12 | C=CC(=O)OCC(CO)(COCC(COC(=O)C=C)(COC(=O)C=C)COC(=O)C=C)COC(=O)C=C | 65 µM (active) | 
13 | O=C(O)c1cccc(C(=O)O)n1 |  | inactive
14 | CCCCCCOC(=O)c1ccc(O)cc1 | 67.3 µM (active) and 80 µM (active) | 
15 | CCC(C)c1nccnc1OC (configuration not stated) |  | inactive
16 | Cc1ccc(C)c(S(=O)(=O)O)c1 |  | inactive
17 | CC(C)C=O |  | inactive
18 | O=S(=O)(O)c1ccc2cc(O)ccc2c1 |  | inactive
19 | Oc1c(Cl)ccc(Cl)c1Cl |  | inactive
20 | O=c1cc(-c2ccccc2)oc2ccc3ccccc3c12 |  | inactive
21 | Nc1cc(Cl)c(-c2cc(Cl)c(N)cc2Cl)cc1Cl | 81.8 µM (active) and 57.1 µM (active) | 
22 | O=C(NO)c1ccccc1 |  | inactive
